In PubChem BioAssay (Tox21) one finds outcome and activation data, which are given here for 40 molecules.

Results filed as inconclusive are left out. The source made the active and inactive calls. Calls follow the shape of the dose curve; as a rule, active = well fitted activation curve with a large enough effect in the signal ratio in the repeat runs (not every such curve was filed as active); inconclusive = weak or mixed curves; inactive = flat fitted curve, though single readings scatter; the % refers to the signal ratio.
% is scaled to controls: 0 for no effect and ±100 for the full control effect.

A short description of this experiment: qHTS assay to identify small molecule agonists of the TGF-beta/Smad signaling pathway (AID 1346859). Conditions: SBE-bla HEK293T, TGF-beta/Smad beta-lactamase reporter, 5 h; series mostly up to 76.8 µM. The text has this: U.S. Tox21 Program National Center for Advancing Translational Sciences [NCATS] NIH Chemical Genomics Center [NCGC] U.S. Environmental Protection Agency [EPA] National Institutes of Environmental Health Sciences [NIEHS] National Toxicology Program [NTP] U.S. Food and Drug Administration [FDA] Tox21 Assay Overview: Transforming growth factor beta (TGF-beta) superfamily consists of a large number of structurally related dimeric proteins that act as hormones or local mediators in regulating a wide range of biological functions. This superfamily includes TGF-betas themselves, the bone morphogenetic proteins (BMPs) and the activins. These ligands induce oligomerization of serine/threonine receptor kinases and phosphorylate the cytoplasmic signaling molecules of Smad protein family. CellSensor SBE-bla HEK 293T cell line (Life Technologies, Carlsbad, CA), responsive to TGF-beta was used to screen Tox21 10K compound library for identification of agonists/antagonists of the Smad signaling pathway. This cell line contains a beta-lactamase reporter gene under control of the Smad binding element (SBE) stably integrated into HEK 293T cells.
Tox21 Assay Protocol Summary: SBE-bla HEK 293T cells were dispensed at 4,000/well in 6 uL of assay medium into black wall/clear-bottom 1536-well plates using a Multidrop Combi (ThermoFisher Scientific, Waltham, MA) dispenser. After the assay plates were incubated at 37 C and 5% CO2 for an overnight, 23 nL of compounds dissolved in DMSO, positive controls or DMSO only was transferred to the assay plate by a Pintool station (Kalypsys, San Diego, CA). The assay plates were incubated at 37 C and 5% CO2 for 5 hr. One uL of LiveBLAzer B/G FRET substrate (Life Technologies) was added using a Flying Reagent Dispenser (Aurora Discovery, San Diego, CA) and the plates were incubated at room temperature for 2 hr. Fluorescence intensity (405 nm excitation, 460 nm and 530 nm emissions) was measured using an Envision plate reader (PerkinElmer, Shelton, CT).
As to `NNCc1ccccc1`, the molecule was called inactive.

On to `S=C=S`, for which the result was inactive.

With `Oc1ccc(Cc2ccc(O)cc2)cc1`, the call was inactive. Turning to `CC(C)NCC(O)c1ccc([N+](=O)[O-])cc1` (stereo not given), the result was inactive. For `CC(=O)OCC1=C(C(=O)O)N2C(=O)[C@@H](N)[C@H]2SC1`, the activation was -1.32% [at 15.8 µM] (inactive). As to `COc1ccccc1OC`, the molecule was called inactive. Same read-out and setting: the same measure for `COC(=O)[C@@H](N)CCCN/C(N)=N/[N+](=O)[O-]`: “inactive”; for `N#CN`: “inactive”.

For the molecule `CCCC(C)(COC(N)=O)COC(N)=O`, the call was inactive.

For `CC(=NC#N)N(C)Cc1ccc(Cl)nc1`, the molecule was called inactive.

Take `CN(C)CCN(C)C`: the molecule was classed as inactive. Still for that read-out and setting: the same measure for `C=CCc1cc(OC)c2c(c1)OCO2`: “inactive”; for `C#CCOC(=O)/C=C(C)/C=C/CC(C)CCCC(C)C` (stereo not given): “inactive”; for `CCCCCCCCBr`: “inactive”.

For the molecule `CC(C)(C1CCC(O)CC1)C1CCC(O)CC1` (stereo not given), the outcome was inactive.

In the case of `[O-][Br+2]([O-])O`, the outcome was inactive. On the same count and under the same terms, with `C[C@H](CN1CCOCC1)C(C(=O)N1CCCC1)(c1ccccc1)c1ccccc1` the entry was “inactive”; with `CCCCCCC1CCOC1=O` (stereo not given), “inactive”; with `C=CC=O`, “inactive”. The same measure, in the same setting: with `C[C@H]1CCCC(=O)CCC/C=C/c2cc(O)cc(O)c2C(=O)O1` the entry was “inactive”; with `Cc1cccc2sc3nncn3c12`, “inactive”. As to `CCN[C@@H](C)Cc1cccc(C(F)(F)F)c1`, the molecule was called inactive. Still for that read-out and setting: with `CCOP(=S)(OCC)Oc1ccc(Cl)cc1Cl` the entry was “inactive”; with `CCCOC(=O)c1cncn1C(C)c1ccccc1` (stereo not given), “inactive”; with `C(COCC1CO1)OCC1CO1` (stereo not given), “inactive”. The same measure, in the same setting: with `CCCC(C)C1(CC)C(=O)N=C(S)NC1=O` (stereo not given) the entry was “inactive”; with `CCC1(c2ccccc2)C(=O)N(COC)C(=O)N(COC)C1=O`, “inactive”. The same measure, in the same setting: the same measure for `CC(C)(N)Cc1ccc(Cl)cc1`: “inactive”; for `BrCCc1ccccc1`: “inactive”; for `CNC(=O)Oc1cc(C)c(N(C)C)c(C)c1`: “inactive”. As for `O=C1C2CC=CCC2C(=O)N1SC(Cl)(Cl)Cl` (stereo not given), the outcome was inactive. Still for that read-out and setting: with `Cn1c(N)nc2c3cccnc3ccc21` the entry was “inactive”. Take `NC(=O)OCCCc1ccccc1`: the result was inactive. Take `NCC1(CC(=O)O)CCCCC1`: the call was inactive. On the same count and under the same terms, the same measure for `O=C(Cl)/C=C/C(=O)Cl`: “inactive”. On the same count and under the same terms, with `CON(C)C(=O)Nc1ccc(Br)c(Cl)c1` the entry was “inactive”; with `O=C(O)c1c(Cl)ccc2cc(Cl)cnc12`, “inactive”.

For `CC[C@@H](CO)NC(=O)[C@@H]1C=C2c3cccc4c3c(cn4C)C[C@H]2N(C)C1`, the outcome was inactive. The same measure, in the same setting: the same measure for `C#CC(C)(C)O`: “inactive”; for `O=C(Cl)CCl`: “inactive”.
